Here are results for 27 compounds from ChEMBL document CHEMBL3988442, “University of Dundee, Small-Polar-MMV Screening Library” (2021).

Out of some 48,000 compounds screened, about 13,000 (27%) showed an effect of 50% or more. The list shows a part of the results.

In this assay the test system is Wolbachia pipientis. Put plainly: Anti-Wolbachia Cell-Based Screen. It is filed as functional. Details: scale not given: in the data most compounds retested in dose-response had high values. As to conditions: 5 µM.
As for `CCCN1CCCn2nc(CNC(=O)CC3CCS(=O)(=O)C3)cc2C1` (configuration not stated), the “Percent Effect” value is -3.917%.

On to `Clc1cc(CN2CCCC(Cn3cncn3)C2)c2ncccc2c1` (configuration not stated), for which the “Percent Effect” value came to -5.34%.

Regarding `C=Cn1ncc(CN2C[C@@H]3CCCN3C[C@@H]2Cc2ccccc2)c1C`, the “Percent Effect” value is reported as -5.258%.

Regarding `CCN(CCC(=O)OC)C(=O)c1cc(F)cc2[nH]cnc12`, the “Percent Effect” value was -3.962%.

For `CCNC(=O)CN1CCC(c2cc(OC)cc(OC)c2)C1` (configuration not stated), the “Percent Effect” value is recorded as -11.46%.

As for `Cc1ccc(NC2CCN(C(=O)CCOCC(F)(F)F)CC2)nn1`, the “Percent Effect” value worked out at 69.22%.

Consider `CCCN1CCC(NCc2ccncc2)CC1`, for which the “Percent Effect” value is given as 12.05%.

Regarding `CCN(CC)C(=O)[C@@H]1C[C@H](n2cc(-c3ccccn3)nn2)CN1`, the “Percent Effect” value came out at -5.115%.

In the case of `Cn1cc(C2CCCN2C(=O)c2cnc(-c3ccco3)s2)cn1` (configuration not stated), the “Percent Effect” value was found to be 97.73%.

`Cc1nc(C)n(C2CCCN(C(=O)c3nc(C)n4ccccc34)C2)n1` (configuration not stated): the “Percent Effect” value is recorded as -12.32%.

In the case of `Nc1nccc(C2CCCN2CCc2ccccc2)n1` (configuration not stated), the “Percent Effect” value is recorded as 168.1%.

On to `CCN1CC(C(=O)N2CCN(c3cnn(C)c(=O)c3)CC2)CCC1=O` (configuration not stated), for which the “Percent Effect” value is recorded as 2.003%.

Consider `O=C(CC1CC1)N[C@@H]1CN(c2ncccn2)C[C@@H]2CCCO[C@@H]21.O=C(O)C(F)(F)F`, for which the “Percent Effect” value is given as -2.682%.

For the compound `NC(=O)c1cc2c(nc1CC1CCCCO1)CCC2` (configuration not stated), the “Percent Effect” value is recorded as -20.91%.

As for `COCCn1c2c(ccc1=O)CC(NCc1cccnc1OC)CC2.O=C(O)C(F)(F)F.O=C(O)C(F)(F)F` (configuration not stated), the “Percent Effect” value is listed as 97.75%.

For `CC(C)(C)OC(=O)N1CCC[C@H](NCC2CCOCC2)C1`, the “Percent Effect” value worked out at -10.59%.

Consider `O=C(c1ccnnc1)N1C[C@@H](OCC2CCCC2)[C@H]2OCCC[C@H]21`, for which the “Percent Effect” value was -2.599%.

Consider `Cc1noc(C)c1CCN1CCCC1c1nc2cc(F)ccc2[nH]1` (configuration not stated), for which the “Percent Effect” value is -25.67%.

Regarding `Cc1csc(-c2cccc(NC(=O)NCC(C)(C)C(N)=O)c2)n1`, the “Percent Effect” value was 1.71%.

In the case of `Cc1cnc(NCc2ccncc2)nc1-c1cnn(C)c1`, the “Percent Effect” value was found to be 107.1%.

In the case of `Cc1ccoc1C(=O)N1CCCC2(CCCN2S(C)(=O)=O)C1` (configuration not stated), the “Percent Effect” value is listed as -9.811%.

For the compound `c1csc(N2CCN(Cc3nnnn3C3CC3)CC2)n1`, the “Percent Effect” value was -36.32%.

For `Cc1cc(CN(C)C2CCCN(Cc3noc(C4CC4)n3)C2)no1` (configuration not stated), the “Percent Effect” value was 1.987%.

`CC(C)Cc1nc(OCC(N)=O)c(C#N)c2c1CCC2`: the “Percent Effect” value stood at 34.66%.

`CCc1nc(CN2CCCC(Cn3nc(C)nc3C)C2)no1` (configuration not stated): the “Percent Effect” value was determined as 81.07%.

For `CN(Cc1nccn1C)c1nccc(N2CCCC(O)C2)n1` (configuration not stated), the “Percent Effect” value is 5.071%.

Consider `Cn1cc(S(=O)(=O)N2CCCC(Cn3cncn3)C2)cn1` (configuration not stated), for which the “Percent Effect” value is reported as 7.015%.
